Assay results: PubChem BioAssay (Tox21)
The source made the active and inactive calls. Entries that show only a call come without a potency. Unless noted, calls come from the whole dose curve; as a rule, active = well fitted curve in the direction sought with a large enough effect in the repeat runs; inconclusive = weak or mixed curves; inactive = flat fitted curve, though single readings scatter.

Legend:
[1] = qHTS assay to test for compound auto fluorescence at 535 nm (green) in HEK293 cells (AID 720680)
[2] = qHTS assay to test for compound auto fluorescence at 460 nm (blue) in HEK293 cell free culture (AID 720681)
How it was run: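 Blue fluorescence (Ex 405/Em 460 nm, triamterene-equivalent) was read immediately after pin transfer of compound or DMSO into medium (DMEM, 10% FBS) without cells.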

[3] = qHTS assay to test for compound auto fluorescence at 535 nm (green) in HEK293 cell free culture (AID 720682)
How it was run: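 No cells present: wells hold DMEM supplemented with 10% FBS, into which compound or vehicle is pinned. Green emission is then recorded (485 nm excitation, 535 nm emission) and scaled to fluorescein.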

[4] = qHTS assay to test for compound auto fluorescence at 590 nm (red) in HEK293 cell free culture (AID 720683); note: potency is the fitted concentration of half-maximal effect
How it was run: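 Red-channel autofluorescence of compounds in culture medium (DMEM, 10% FBS), no cells, measured at 540/590 nm. Rose Bengal sodium is the reference fluorophore for equivalence.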

[5] = qHTS assay to test for compound auto fluorescence at 590 nm (red) in HepG2 cell free culture (AID 720684); note: potency is the fitted concentration of half-maximal effect
How it was run: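 Cell-free; medium MEM + 10% FBS; compound or DMSO added by pintool; read Ex 540/Em 590 nm; Rose Bengal sodium as red reference fluorophore.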

[6] = qHTS assay to test for compound auto fluorescence at 460 nm (blue) in HepG2 cell free culture (AID 720685)
How it was run: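 Cell-free plates of MEM plus 10% FBS received 23 nL compound or DMSO vehicle; blue-channel (405/460 nm) intensity scored against triamterene as reference fluorophore.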

[7] = qHTS assay to test for compound auto fluorescence at 535 nm (green) in HepG2 cell free culture (AID 720686)
[8] = qHTS assay to test for compound auto fluorescence at 460 nm (blue) in HepG2 cells (AID 720687)
How it was run: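 Blue-channel autofluorescence (Ex/Em 405/460 nm, triamterene-equivalent) was measured after 1 hr compound exposure at 37 C, 5% CO2. Cells were HepG2, plated overnight at 37 C in MEM plus 10% FBS.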

[9] = molecular target: Glucocorticoid receptor (Homo sapiens) (UniProt P04150); assay: qHTS assay to identify small molecule agonists of the glucocorticoid receptor (GR) signaling pathway (AID 720691; active = well fitted activation curve with a large enough effect in the signal ratio in the repeat runs, not every such curve was filed as active; inconclusive = weak or mixed curves, or effect the other way; inactive = no such curve, though single readings can be large or run the other way; the % refers to the signal ratio; note: potency is the fitted concentration of half-maximal effect); conditions: GR-bla HeLa, beta-lactamase reporter ratio, 18 h; activation: at 62.4 µM (top of the series)
Chain of Glucocorticoid receptor (Homo sapiens) (P04150 whole entry, looked up): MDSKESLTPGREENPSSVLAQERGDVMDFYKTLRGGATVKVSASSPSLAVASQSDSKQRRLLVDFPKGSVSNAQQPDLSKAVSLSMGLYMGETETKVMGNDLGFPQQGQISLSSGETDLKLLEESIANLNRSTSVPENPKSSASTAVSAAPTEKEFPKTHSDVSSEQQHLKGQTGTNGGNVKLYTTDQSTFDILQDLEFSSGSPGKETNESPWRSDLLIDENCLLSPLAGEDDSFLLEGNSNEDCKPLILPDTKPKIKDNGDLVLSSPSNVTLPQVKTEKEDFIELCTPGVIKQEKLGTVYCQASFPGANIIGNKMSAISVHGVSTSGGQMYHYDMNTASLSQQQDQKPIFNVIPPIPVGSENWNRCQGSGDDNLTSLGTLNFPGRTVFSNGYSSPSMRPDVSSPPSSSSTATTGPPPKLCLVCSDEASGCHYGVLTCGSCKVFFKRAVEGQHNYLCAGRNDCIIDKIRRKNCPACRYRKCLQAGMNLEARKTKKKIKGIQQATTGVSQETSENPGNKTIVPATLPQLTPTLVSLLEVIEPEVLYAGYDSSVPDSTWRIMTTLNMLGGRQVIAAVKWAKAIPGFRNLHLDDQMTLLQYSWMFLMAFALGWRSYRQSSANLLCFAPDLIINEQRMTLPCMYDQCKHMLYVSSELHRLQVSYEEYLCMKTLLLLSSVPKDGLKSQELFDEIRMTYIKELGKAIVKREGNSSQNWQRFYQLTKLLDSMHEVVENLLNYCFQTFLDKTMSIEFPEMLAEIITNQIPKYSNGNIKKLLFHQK
How it was run: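 Measures GR pathway activation through a GRE-beta-lactamase reporter stably integrated in HeLa cells, with 18 h compound treatment at 37 C and fluorescence detection using a FRET substrate.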
Tags give direction and shape of the fitted curve or compound fluorescence and quenching.

Compound | Potency [1] | Potency [2] | Potency [3] | Potency [4] | Potency [5] | outcome [6] | Potency [7] | outcome [8] | Potency [9]
CN1[C@@H]2CCC[C@H]1CC(NC(=O)c1nn(C)c3ccccc13)C2 (some centres not stated) | inactive | inactive | inactive | inactive | inactive | inactive | inactive | inactive | –
O=C(CCCN1CCC(C(=O)c2ccc(F)cc2)CC1)c1ccc(F)cc1 | inactive | inactive | inactive | inactive | inactive | inactive | inactive | inactive | –
CC(CC(c1ccccc1)c1ccccc1)NC(C)(C)C (configuration not stated) | inactive | inactive | inactive | inactive | inactive | inactive | inactive | inactive | –
O=P(O)(O)OC[C@H]1O[C@](O)(COP(=O)(O)O)[C@@H](O)[C@@H]1O | inactive | inactive | inactive | inactive | inactive | inactive | inactive | inactive | –
CCSc1ccc2c(c1)N(CCCN1CCN(C)CC1)c1ccccc1S2 | inactive | inactive | inactive | inactive | inactive | inactive | inactive | inactive | –
COC(=O)[C@H]1[C@H]2C[C@@H]3c4[nH]c5ccccc5c4CCN3C[C@H]2C[C@@H](OC(=O)c2cc(OC)c(OC)c(OC)c2)[C@@H]1OC | inactive | inactive | inactive | inactive | inactive | inactive | inactive | inactive | –
O=C1/C(=C\c2cccs2)CCC/C1=C\c1cccs1 | inactive | inactive | inactive | inactive | inactive | inactive | inactive | inactive | –
CCOc1ccc(N=C(C)Nc2ccc(OCC)cc2)cc1 | inactive | inactive | inactive | inactive | inactive | inactive | inactive | inactive | –
CO[C@@H]1[C@@H](O[C@@H]2O[C@H](C)[C@@H](O[C@H]3C[C@@](C)(O)[C@@H](OC(=O)CC(C)C)[C@H](C)O3)[C@H](N(C)C)[C@H]2O)[C@@H](CC=O)C[C@@H](C)C(=O)/C=C/C2OC2C[C@@H](C)OC(=O)C[C@H]1OC(C)=O (some centres not stated) | inactive | inactive | inactive | inactive | inactive | inactive | inactive | inactive | –
CO[C@H]1C[C@H](O[C@H]2[C@H](C)O[C@@H](O[C@@H]3/C(C)=C/C[C@@H]4C[C@@H](C[C@]5(C=C[C@H](C)[C@@H](C6CCCCC6)O5)O4)OC(=O)[C@@H]4C=C(C)[C@@H](O)[C@H]5OC/C(=C\C=C\[C@@H]3C)[C@]54O)C[C@@H]2OC)O[C@@H](C)[C@@H]1O | inactive | inactive | inactive | inactive | inactive | inactive | inactive | inactive | –
CCCCCCCC(=O)CC[C@@H]1[C@@H](C/C=C\CCCC(=O)OC(C)C)[C@@H](O)C[C@H]1O | inactive | inactive | inactive | inactive | inactive | inactive | inactive | inactive | –
CCC(=O)OCC(=O)[C@@]1(OC(=O)CC)[C@H](C)C[C@H]2[C@@H]3CCC4=CC(=O)C=C[C@]4(C)[C@@]3(F)[C@@H](O)C[C@@]21C | inactive | inactive | inactive | inactive | inactive | inactive | inactive | inactive | –
O=[N+]([O-])c1ccc(Oc2ccc(N=C=S)cc2)cc1 | inactive | inactive | inactive | inactive | inactive | inactive | inactive | inactive | –
O=C(/C=C/c1cccc(F)c1)NC1CC1 | inactive | inactive | inactive | inactive | inactive | inactive | inactive | inactive | –
CCNC(=O)[C@@H]1CCCN1C(=O)[C@H](CCCN=C(N)N)NC(=O)[C@H](CC(C)C)NC(=O)[C@@H](Cc1c[nH]c2ccccc12)NC(=O)[C@H](Cc1ccc(O)cc1)NC(=O)[C@H](CO)NC(=O)[C@H](Cc1c[nH]c2ccccc12)NC(=O)[C@H](Cc1cnc[nH]1)NC(=O)[C@@H]1CCC(=O)N1 | inactive | inactive | inactive | inactive | inactive | inactive | inactive | inactive | –
Cc1cc(O)c2c(c1)O[C@@]1(C)CC[C@H]3C(C)(C)CCCC34CO[C@@H]2[C@H]41 (some centres not stated) | inactive | inactive | inactive | inactive | inactive | inactive | inactive | inactive | –
CC(=O)N[C@@H](CC(=O)N[C@@H](CCC(=O)O)C(=O)O)C(=O)O | inactive | inactive | inactive | inactive | inactive | inactive | inactive | inactive | –
C=C1CC[C@@H]2[C@](C)(CO)[C@H](O)CC[C@@]2(C)[C@@H]1C/C=C1/C(=O)OC[C@H]1O | inactive | inactive | inactive | inactive | inactive | inactive | inactive | inactive | –

Compound | Potency [1] | Potency [2] | Potency [3] | Potency [4] | Potency [5] | outcome [6] | Potency [7] | outcome [8] | Potency [9]
Cc1ccccc1 | inactive | inactive | inactive | inactive | inactive | inactive | inactive | inactive | –
CCC(=O)c1ccc2c(c1)N(CCCN1CCN(CCO)CC1)c1ccccc1S2 | inactive | inactive | inactive | inactive | inactive | inactive | inactive | inactive | –
C=C1C(=C/C=C2\CCC[C@]3(C)[C@@H]([C@H](C)/C=C/[C@H](C)C(C)C)CC[C@@H]23)C[C@@H](O)C[C@@H]1O | inactive | inactive | inactive | inactive | inactive | inactive | inactive | inactive | –
Cc1ccc(C2(O)CCN(CCCC(=O)c3ccc(F)cc3)CC2)cc1 | inactive | inactive | inactive | inactive | inactive | inactive | inactive | inactive | –
NCCC(=O)[N-][C@@H](Cc1cnc[nH]1)C(=O)O.[Zn] | inactive | inactive | inactive | inactive | inactive | inactive | inactive | inactive | –
O=C(O)c1c(Cl)c(Cl)c(Cl)c(Cl)c1-c1c2cc(I)c(=O)c(I)c-2oc2c(I)c(O)c(I)cc12 | inactive | inactive | inactive | 11.2 µM [fluorescent] (active) | 11.2 µM [fluorescent] (active) | inactive | inactive | inactive | –
CCCCOC(=O)C(=O)Nc1cccc(-c2nn[nH]n2)c1 | inactive | inactive | inactive | inactive | inactive | inactive | inactive | inactive | –
CCCC(=O)O[C@]1(C(=O)COC(=O)CC)[C@@H](C)C[C@H]2[C@@H]3CCC4=CC(=O)C=C[C@]4(C)[C@@]3(F)[C@@H](O)C[C@@]21C | inactive | inactive | inactive | inactive | inactive | inactive | inactive | inactive | –
CNC[C@@H]1CC[C@@H](N)[C@@H](O[C@H]2[C@H](O)[C@@H](O[C@H]3OC[C@](C)(O)[C@H](NC)[C@H]3O)[C@H](N)C[C@@H]2N)O1 | inactive | inactive | inactive | inactive | inactive | inactive | inactive | inactive | –
COc1cc(-c2ccc(-[n+]3nc(-c4ccccc4)nn3-c3ccc([N+](=O)[O-])cc3)c(OC)c2)ccc1-[n+]1nc(-c2ccccc2)nn1-c1ccc([N+](=O)[O-])cc1 | inactive | inactive | inactive | inactive | inactive | inactive | inactive | inactive | –
CCCCC[C@H](O)/C=C/[C@H]1[C@H](O)CC(=O)[C@@H]1CCCCCCC(=O)O | inactive | inactive | inactive | inactive | inactive | inactive | inactive | inactive | –
CO[C@H]1C[C@@H]2CC[C@@H](C)[C@@](O)(O2)C(=O)C(=O)N2CCCC[C@H]2C(=O)O[C@H]([C@H](C)C[C@@H]2CC[C@@H](OC(=O)C(C)(CO)CO)[C@H](OC)C2)CC(=O)[C@H](C)/C=C(\C)[C@@H](O)[C@@H](OC)C(=O)[C@H](C)C[C@H](C)/C=C/C=C/C=C/1C | inactive | inactive | inactive | inactive | inactive | inactive | inactive | inactive | –
CC1(C)C(\C=C/C=C\C=C/C=C2/N(CCCCS(=O)(=O)O)c3ccc4ccccc4c3C2(C)C)=[N+](CCCCS(=O)(=O)[O-])c2ccc3ccccc3c21 | inactive | inactive | inactive | inactive | inactive | inactive | inactive | inactive | –
CCC(=O)O[C@H]1CC[C@H]2[C@@H]3CCc4cc(O)ccc4[C@H]3CC[C@]12C | inactive | inactive | inactive | inactive | inactive | inactive | inactive | inactive | –
CCCCCCCCCCCC(=O)N(CCO)CCO | inactive | inactive | inactive | inactive | inactive | inactive | inactive | inactive | inactive
C[C@]12C=CC(=O)C=C1CC[C@@H]1[C@@H]2[C@@H](O)C[C@@]2(C)[C@H]1CC[C@]2(O)C(=O)COC(=O)CCC(=O)O | inactive | inactive | inactive | inactive | inactive | inactive | inactive | inactive | 0.268 µM [inconclusive] (active)
OCC(S)CS (configuration not stated) | inactive | inactive | inactive | inactive | inactive | inactive | inactive | inactive | –
